Test results: PubChem BioAssay (NCI)
About 79,000 compounds went through this panel and 15% of them were active in at least one assay; those are over-represented in the sample as a whole. Values without a mark were called inactive. Activity calls are given as the source filed them. Cut-off read from the data, not from the text of the source: active = growth inhibition above about 70%; inactive = the rest.

Key:
[1] = NCI Yeast Anticancer Drug Screen. Data for the rad50 strain (AID 155);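 note: 0% = growth of vehicle-only cultures of the same strain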; conditions: S. cerevisiae rad50 strain growth inhibition, active compounds read high
Summary of the method: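 Cells are treated with compound, grown, and their growth is then scored against vehicle-only cultures of the same repair-deficient yeast strain.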

[2] = NCI Yeast Anticancer Drug Screen. Data for the mec2-1 strain (AID 157); conditions: S. cerevisiae mec2-1 strain, active compounds read high
Summary of the method: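 mec2-1 yeast strain, carrying an alteration in DNA damage repair or cell cycle control, was exposed to compounds; growth inhibition was measured relative to vehicle-treated controls.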

[3] = NCI Yeast Anticancer Drug Screen. Data for the sgs1 mgt1 strain (AID 161);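 note: 0% = growth of cultures given vehicle only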; conditions: S. cerevisiae sgs1 mgt1 strain, active compounds read high
Summary of the method: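 Growth of a repair-deficient yeast mutant was monitored after compound treatment and expressed as inhibition relative to vehicle-treated cultures.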

[4] = NCI Yeast Anticancer Drug Screen. Data for the cln2 rad14 strain (AID 165);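 note: 0% = growth equal to vehicle treated cultures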; conditions: S. cerevisiae cln2 rad14 strain, active compounds read high
Summary of the method: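 Yeast carrying cln2 and rad14 alterations (cell cycle control and DNA damage repair) were exposed to compounds. Growth inhibition was measured against vehicle-treated controls.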

[5] = NCI Yeast Anticancer Drug Screen. Data for the mlh1 rad18 strain (AID 175); conditions: S. cerevisiae mlh1 rad18 strain growth inhibition, active compounds read high
Summary of the method: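 Growth inhibition of the yeast strain was measured after compound exposure and expressed relative to vehicle-treated controls. The strain carries defined defects in DNA damage repair.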

[6] = NCI Yeast Anticancer Drug Screen. Data for the bub3 strain (AID 167); conditions: S. cerevisiae bub3 mutant strain, active compounds read high
Summary of the method: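 Part of a panel of yeast mutants defective in DNA damage repair or cell cycle regulation. Each strain is grown with compound, and inhibition is calculated relative to solvent-treated cultures.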

[7] = at 5.0 µM (retest, dose inferred, filed as 0.5)
[8] = at 50.0 µM (retest, dose inferred, filed as 5.0)

Structure (SMILES)	growth inhibition [1, 7]	growth inhibition [1, 8]	growth inhibition ([1]; at 50.0 µM)	growth inhibition [2, 7]	growth inhibition [2, 8]	growth inhibition ([2]; at 50.0 µM)	growth inhibition [3, 7]	growth inhibition [3, 8]	growth inhibition ([3]; at 50.0 µM)	growth inhibition [4, 7]	growth inhibition [4, 8]	growth inhibition ([4]; at 50.0 µM)	growth inhibition [5, 7]	growth inhibition [5, 8]	growth inhibition ([5]; at 50.0 µM)	growth inhibition [6, 7]	growth inhibition [6, 8]	growth inhibition ([6]; at 50.0 µM)
Cc1c(-c2ccc(C(=N)N)cc2)oc(-c2ccc(C(=N)N)cc2)c1C	88% (active)	98% (active)	89% (active)	84% (active)	98% (active)	90% (active)	92% (active)	99% (active)	88.1% (active)	80% (active)	96% (active)	89% (active)	90% (active)	97% (active)	84.5% (active)			
CCC(C(=O)CCN(C)C)(c1ccccc1)c1ccccc1	67%	99% (active)	99.5% (active)	49%	99% (active)	99.6% (active)	80% (active)	99% (active)	99.3% (active)	19%	99% (active)	99.3% (active)	80% (active)	99% (active)	99.5% (active)			
CCCCCCCCCCCCCCCCCCSSCCCCCCCCCCCCCCCCCC	1%	-3%	36.1%	1%	4%	14.9%	-3%	-3%	-0.8%				-3%	-7%	-16.1%	2%	1%	15.6%
CCOC(=O)c1ccccc1NC(OCC)C(=O)c1ccccc1 (stereo not drawn) (tested in a mixture with another compound)	-5%	70% (active)	75% (active)	5%	22%	63.9%	1%	69%	90.8% (active)	-3%	12%	16.2%	0%	81% (active)	90.7% (active)			
C=CC(=O)N1C/C(=C\c2ccccc2)C(=O)/C(=C/c2ccccc2)C1	44%	75% (active)	73.8% (active)	37%	80% (active)	80.2% (active)	49%	90% (active)	71.7% (active)	39%	58%	48.2%	50%	94% (active)	84.7% (active)			
CCN(CC)CC(O)c1ccnc2c(O)cccc12 (stereo not drawn)	3%	40%	80.2% (active)	4%	40%	20.6%	-2%	33%	71.7% (active)		32%	11.9%	1%	20%	51.9%	-6%	42%	0.1%
Clc1ccc(CN2COc3c(ccc4cccnc34)C2)cc1	1%	36%	97.1% (active)	-2%	65%	64.5%	-1%	97% (active)	99.4% (active)	1%	97% (active)	77.5% (active)	2%	95% (active)	93% (active)			
O=C(c1ccc(Cl)cc1)C1OC12C(=O)Nc1c(Cl)cc(Cl)cc12 (stereo not drawn)	1%	99% (active)	99.2% (active)	3%	99% (active)	99.2% (active)	22%	99% (active)	99.2% (active)	5%	99% (active)	99.1% (active)	4%	99% (active)	98.5% (active)			
Nc1ccc(SCCCc2c(N)nc(N)nc2N)cc1	-8%	4%	57.5%	1%	-8%	92.2% (active)	27%	11%	20.6%	-16%	-17%	91.8% (active)	6%	32%	82.2% (active)			
CCc1cccc(C)c1NC(=O)/C(Cl)=C(\Cl)C(=O)O	67%	99% (active)	99.4% (active)	65%	100% (active)	99.5% (active)	67%	100% (active)	99.7% (active)	54%	99% (active)	99.1% (active)	53%	100% (active)	99.4% (active)	94% (active)	100% (active)	99.5% (active)
CC(=O)OC(C#N)CC(C)(C)/[N+]([O-])=[N+](\[O-])C(C)(C)CC(C#N)OC(C)=O (stereo not drawn)	6%	44%	23.9%	1%	46%	43.5%	8%	97% (active)	77.3% (active)	14%	61%	3.2%	11%	80% (active)	80% (active)	3%	79% (active)	68.1%
C=CCc1cccc(/C=N\N=C(/N)NO)c1O	-1%	26%	43.5%	2%	35%	84.5% (active)	3%	59%	41.1%				-2%	42%	83.2% (active)	-4%	8%	70% (active)
CC1=C(C(=O)NCc2ccccc2)C(c2ccccc2O)C(C(=O)NCc2ccccc2)=C(C)N1	27%	27%	87.3% (active)	17%	17%	85% (active)				13%	13%	71.4% (active)	15%	15%	78.2% (active)	7%	7%	86.4% (active)
COc1ccc2nc(-c3ccc(Cl)cc3)[nH]c2c1	1%	88% (active)	72.7% (active)	-5%	91% (active)	74.9% (active)	-3%	90% (active)	80.5% (active)	-8%	47%	-4%	-4%	78% (active)	60.3%			
COc1ccc(/C=C(/C#N)c2ccccc2)cc1	8%	-2%	67.1%	9%	27%	19.6%	9%	2%	81.5% (active)	1%	4%	16.4%	5%	19%	69%			
Cc1cc(C)[nH]c(=S)n1.[Pt]	-1%	-9%	8.7%	0%	-3%	35.2%	-2%	-5%	12.2%				-2%	-7%	0.5%	2%	-2%	21.9%
COc1ccc(CSC(=S)Nc2cc(C)c(C)cc2[N+](=O)[O-])cc1	9%	93% (active)	95.8% (active)	6%	95% (active)	97.8% (active)				-11%	90% (active)	93% (active)	60%	95% (active)	98% (active)	4%	96% (active)	97% (active)
Cc1nc(N)nn1C	-1%	10%	2.9%	0%	-2%	6.1%	-3%	-1%	-3.55%				1%	2%	-0.4%	0%	-2%	44.2%
CCCCCCCCCCOC(=O)Nc1ccc(C)c(NC(=O)OCCCCCCCCCC)c1	0%	1%	27.4%	1%	-3%	13.4%	3%	-13%	16.8%				-1%	-3%	24.6%	0%	-1%	55.2%
[Cl][Sn]([CH2][CH2][Sn]([Cl])([c]1ccccc1)[c]1ccccc1)([c]1ccccc1)[c]1ccccc1	99% (active)	98% (active)	94.5% (active)	99% (active)	97% (active)	92.2% (active)	99% (active)	97% (active)	95.2% (active)				99% (active)	98% (active)	94.2% (active)	96% (active)	98% (active)	90.9% (active)
COC(=O)C(=[N+]=[N-])C(=O)c1ccc(Cl)cc1	2%	30%	81% (active)	2%	13%	96.2% (active)	2%	40%	50.7%				-3%	18%	40.5%	-14%	-14%	28.9%
